In PubChem BioAssay AID485364 (National Center for Advancing Translational Sciences (NCATS), 2010):
The campaign covered roughly 360,000 compounds. About 11,000 (3.1%) were called active. Where a call stands in place of a potency, no number is given. Roughly 4% stayed inconclusive and do not appear here. The call rests on the fitted dose curve; in most records, active means well fitted inhibition curve with a large enough effect; inconclusive means small, poorly fitted or top-dose-only effect; inactive means no such curve, though single readings can be large or run the other way. The full list was thinned out, with actives kept by preference.

Each compound was assayed against Schistosoma mansoni thioredoxin glutathione reductase (TGR) (UniProt Q962Y6) (assay: qHTS Assay for the Inhibitors of Schistosoma Mansoni Peroxiredoxins). Conditions: purified TGR, DTNB reduction, TNB absorbance 405 nm; series mostly up to 114 µM.
How it was run: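 First, TGR (20 nM dispensed) and NADPH were mixed with compound. Second, a 15 min room-temperature incubation followed. Third, further NADPH and then DTNB were added to start the reaction. Finally, TNB absorbance was monitored kinetically.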
Further: nearly all actives have a fitted effect of over 60% in size.
Potency means the concentration at half of the fitted maximal effect.

Row | Structure (SMILES) | Potency
1 | CCNC(=O)Cn1nc(C)n2c(cc3c(OC)cccc32)c1=O | inactive
2 | O=C(Cc1ccccc1)NNC1CC(=O)N(c2ccc(Br)cc2)C1=O (configuration not stated) | inactive
3 | CNC(=O)c1c(NC(NC(=O)c2ccco2)C(=O)c2ccc(Cl)cc2)sc2c1CCCC2 (configuration not stated) | 25.1 µM (active)
4 | Cc1ccc(C)n1-c1nnc(N2CCC(C(=O)NCc3ccccc3Cl)CC2)s1 | inactive
5 | Cc1ccsc1C1C(C#N)=C(N)OC2=C1C(=O)CC(C)(C)C2 (configuration not stated) | inactive
6 | Cc1ccc(S(=O)(=O)N2CCC(C(=O)Nc3cc(C)ccc3C)CC2)cc1 | inactive
7 | COc1ccc(OCC(=O)OCCN(C)C)cc1 | inactive
8 | Clc1ccc2c(c1)C1=C(C(c3ccncc3)O2)C(c2ccc(Br)cc2)n2ncnc2N1 (configuration not stated) | inactive
9 | COc1cccc(CNc2nccn(-c3ccc(OC)c(OC)c3)c2=O)c1 | inactive
10 | Cc1cccc(C2CC(=O)Oc3c2c(=O)n(C)c2ccccc32)c1 (configuration not stated) | inactive
11 | CN(Cc1ccccc1)c1ccc(-c2nc(-c3ccccc3)no2)cc1[N+](=O)[O-] | inactive
12 | O=C(CSc1ccsc1[N+](=O)[O-])N1CCCCC1 | 31.6 µM (active)
13 | CCOC(=O)c1ccc(NC(=O)CC2C(=O)N(c3cccc(OC)c3)C(=O)N2C2CCCCC2)cc1 (configuration not stated) | inactive
14 | Fc1ccccc1C(c1nnnn1Cc1ccc2c(c1)OCO2)N1CCN(Cc2ccccc2)CC1 (configuration not stated) | inactive
15 | COc1cc(OC)cc(C(=O)OCC(=O)Nc2sccc2C(N)=O)c1 | inactive
16 | CCCNC(=O)c1ccc2c(c1)ncn2-c1ccc(C)cc1C | inactive
17 | CCOC(=O)c1c(-c2ccccc2)oc2ccc(OC(=O)N(C)C)cc12 | inactive
18 | N#C/C(=C\c1cccc(F)c1)c1nc(-c2cc3c(ccc4ccccc43)oc2=O)cs1 | inactive
19 | O=C(CSc1nnc2scc(-c3ccc(F)cc3)n12)NCc1ccco1 | inactive
20 | COc1ccc(NS(=O)(=O)c2cc3c4c(c2)CC(=O)N4CCC3)cc1Cl | inactive
21 | CCC(=O)CC(c1ccc([N+](=O)[O-])cc1)c1c(O)c2ccccc2oc1=O (configuration not stated) | inactive
22 | COC(=O)C1=C(c2ccccc2)c2ccccc2S(=O)(=O)N1CC(=O)Nc1ccccc1C(F)(F)F | inactive
23 | CCOc1ccc(NC(=O)CN(Cc2ccccc2)S(=O)(=O)c2ccc(Cl)cc2)cc1 | inactive
24 | O=C(OCc1cc(Cl)ccc1OC(F)F)c1cccnc1 | inactive
25 | CC(C)c1ccc(S(=O)(=O)N2CCN(C(C)C(=O)NC3CCCC3)CC2)cc1 (configuration not stated) | inactive
26 | CSc1nc2ccc(C)cc2c(=O)n1-c1cccnc1 | inactive

Row | Structure (SMILES) | Potency
27 | COc1ccc(CCNC(=O)CCc2c(C)nc3c(c(C)nn3-c3ccc(C)c(C)c3)c2C)c(OC)c1OC | inactive
28 | Cc1ccc(C2=NN(C(=O)COc3ncnc4ccccc34)C(c3ccco3)C2)cc1 (configuration not stated) | inactive
29 | Cc1ccc(CN2CCc3nc(N4CCN(C)CC4)ncc3C2)cc1 | inactive
30 | CCOC(=O)N1CCN(CC(=O)c2c(C)[nH]c3ccccc23)CC1 | 35.5 µM (active)
31 | CCc1ccc(S(=O)(=O)c2nnn3c2nc(N2CCN(CC)CC2)c2sccc23)cc1 | inactive
32 | Cc1ccc(CCNC(=O)c2ccc3c(c2)N(Cc2cc(C)ccc2C)C(=O)c2ccccc2S3=O)cc1 (configuration not stated) | inactive
33 | O=C(C1CCCO1)N1CCC(c2nc3ccccc3[nH]2)CC1 (configuration not stated) | inactive
34 | COc1ccc(-n2ccn(CC(=O)Nc3ccc(C)c(C)c3)c(=O)c2=O)cc1OC | inactive
35 | CNC(=O)C1CCN(S(=O)(=O)c2c(C)noc2/C=C/c2cccc(C)c2)CC1 | inactive
36 | Cc1cccc(NC(=O)Cn2c(=O)n(CCC(C)C)c(=O)c3cccnc32)c1 | inactive
37 | CC(C)S(=O)(=O)c1oc(-c2ccc(F)cc2)nc1S(=O)(=O)c1ccc(F)cc1 | 2.24 µM (active)
38 | COc1ccc(-c2nc(CS(=O)CC(=O)N3CCc4ccccc4C3)c(C)o2)cc1 (configuration not stated) | 2 µM (active)
39 | Cc1cccc(C(=O)N2c3nc(-c4ccco4)nn3C3(CCCCC3)[C@@H]3CCCC[C@@H]32)c1 | 35.5 µM (active)
40 | CCOc1ccccc1NC(=O)CN1CCN(S(=O)(=O)c2ccc(Br)cc2)CC1 | inactive
41 | COc1ccc(COCCN2CCN(S(=O)(=O)c3ccccc3)CCC2=O)cc1 | inactive
42 | Cc1ccc(-c2nc(CSCC(=O)NC3CCN(Cc4ccccc4)CC3)c(C)o2)cc1 | inactive
43 | COc1ccccc1NC(=O)CCN1CCN(c2ccc(Cl)cc2)CC1 | inactive
44 | COc1ccc(-c2nc(CS(=O)CC(=O)NCc3cccnc3)c(C)o2)cc1OC (configuration not stated) | inactive
45 | CCc1nc2cccnc2n1-c1ccc(CC(=O)Nc2c(C)cccc2C)cc1 | inactive
46 | Cc1ccc2nc(SCC(=O)N3CC(C)OC(C)C3)nc(=O)n2c1 (configuration not stated) | inactive
47 | COCCCNC(=O)Cc1ccc(-n2c(C)nc3cccnc32)cc1 | inactive
48 | CCOC(=O)C(NC(=O)CC(C)C)(Nc1sc2c(c1C(N)=O)CCCC2)C(F)(F)F (configuration not stated) | inactive
49 | COc1ccccc1N1CCN(C(=O)C2CCN(S(=O)(=O)c3c(C)noc3/C=C/c3ccc(C)cc3)CC2)CC1 | inactive
50 | COc1cc(C2C(C(=O)c3ccco3)=C(O)C(=O)N2c2cc(C)on2)ccc1OCc1ccccc1 (configuration not stated) | inactive
51 | Cc1cccc(OCCCC(=O)Nc2sc3c(c2C(N)=O)CCC(C)C3)c1 (configuration not stated) | inactive
52 | Cc1cc(C)c([N+](=O)[O-])cc1-c1ccc(/C=N/NC(=O)c2nonc2N)o1 | inactive

Row | Structure (SMILES) | Potency
53 | C/C(=C\c1ccccc1)C1NC(=O)c2c(sc3c2CCCC3)N1 (configuration not stated) | inactive
54 | Oc1ccc(C2Nc3cccc4cccc(c34)N2)cc1 | 14.1 µM (active)
55 | COC(=O)C(NC(C)=O)(Nc1nc2c(s1)CCCC2)C(F)(F)F (configuration not stated) | 50.1 µM (active)
56 | CCC(=O)N1c2ccccc2CC1C(=O)N1CCN(c2ccccc2)CC1 (configuration not stated) | inactive
57 | CC(=O)Nc1ccc(S(=O)(=O)NCCc2ccccc2)cc1 | inactive
58 | COc1ccc(-n2c(SCC(=O)Nc3ccc(Cl)c(C)c3)nc3n[nH]c(C)c3c2=N)cc1 | inactive
59 | COC(=O)c1ccc(NC(=O)CCc2c(C)nc3c(c(C)nn3-c3ccc(C)cc3)c2C)cc1 | inactive
60 | CCOC(=O)c1ccc(NC(=O)Cn2c(=O)cc(C)c3c(C)nn(-c4cccc(F)c4)c32)cc1 | inactive
61 | COC(=O)CC1Oc2ccccc2-n2cc(-c3ccccc3)nc21 (configuration not stated) | inactive
62 | Cn1nccc1C(=O)NC1CCCc2c1cnn2-c1ccccc1F (configuration not stated) | inactive
63 | COC(=O)c1c(NC(=O)c2ccc(Cl)c(Cl)c2)sc2c1CCCC2 | inactive
64 | O=C(CS(=O)(=O)c1ccccc1)Nc1ccc(S(=O)(=O)Nc2ccccn2)cc1 | inactive
65 | CCc1nn(CCCC(=O)NCc2ccccc2OC)c(=O)c2cc3occc3n12 | inactive
66 | CCOc1cc(-c2nnc(SCC(=O)NC3CCCC3)nc2-c2ccc(OC)c(OCC)c2)ccc1OC | inactive
67 | NC(=O)C1CCN(C2OC(=O)c3ccccc32)CC1 (configuration not stated) | inactive
68 | O=CN1CCN(C2CC(=O)N(c3ccc4c(c3)OCO4)C2=O)CC1 (configuration not stated) | 44.7 µM (active)
69 | CCOC(=O)c1c(-c2ccc(-c3ccccc3)cc2)csc1NC(=O)CCC(=O)O | inactive
70 | Cc1ccc(OCCSc2nc(-c3cccs3)nc3cc(=O)[nH]n23)cc1Cl | inactive
71 | CC(C)NC(=O)C1CCC(Cn2c(=O)c3sccc3n(Cc3ccc(F)cc3)c2=O)CC1 (configuration not stated) | inactive
72 | COc1ccccc1CNC(=O)C(=O)NCC(c1ccco1)S(=O)(=O)c1ccc(F)cc1 (configuration not stated) | 10 µM (active)
73 | CCN1N=C(c2ccccc2)CCC1=O | inactive
74 | CC(C)N1C(=O)N(c2ccccc2)C(C)(O)CC1(C)C (configuration not stated) | inactive
75 | CN(CCOc1ccccc1)C(=O)c1cc(-c2ccco2)nc2ccccc12 | 3.16 µM (active)
76 | Cc1cccc(C)c1-n1ncc(C(=O)NCCCN2CCCCC2)c1C1CCN(C(=O)OC(C)(C)C)CC1 | inactive
77 | COCCn1c(SCC(=O)c2cc(C)ccc2C)nc2cc(C(=O)NC3CCCC3)ccc2c1=O | inactive
78 | COC(=O)CN1C(=S)N(c2ccccc2)C(=O)C1CC(=O)Nc1ccc(Cl)cc1 (configuration not stated) | inactive

Row | Structure (SMILES) | Potency
79 | COc1cccc(N2CCN(S(=O)(=O)c3ccc4c(c3)CCCN4C(C)=O)CC2)c1 | inactive
80 | O=C(CSc1ccccc1)Nc1ccc(C(=O)Nc2cccc(O)c2)cc1 | inactive
81 | Cc1ccc(C)c(Nc2nnc(-c3ccc(C)c(S(=O)(=O)N4CCCCC4)c3)c3ccccc23)c1 | inactive
82 | CCN(CC(=O)Nc1cccc(S(N)(=O)=O)c1)Cc1nc2ccccc2c(=O)[nH]1 | inactive
83 | CCOC(=O)C1CCN(C(=O)CSc2c3c(nc4ccc(Cl)cc24)CCCC3)CC1 | inactive
84 | Cc1sc2ncn(CC(=O)N3CCN(c4ccc(F)cc4)CC3)c(=O)c2c1S(=O)(=O)N1CCN(c2ncccn2)CC1 | inactive
85 | Oc1c(C(c2ccccn2)N2CCOCC2)ccc2cccnc12 (configuration not stated) | 0.794 µM (active)
86 | O=C(NCc1ccccc1)C(=O)NCC(c1ccco1)S(=O)(=O)c1ccc(Cl)cc1 (configuration not stated) | 50.1 µM (active)
87 | O=C(COC(=O)CCc1c[nH]c(=O)[nH]1)Nc1ccccc1Cl | 44.7 µM (active)
88 | O=C(c1cc(-c2ccco2)nc2ccccc12)N(Cc1nnc(-c2ccc(Cl)cc2)o1)C1CC1 | 8.91 µM (active)
89 | O=C(O)CCCC(=O)N1N=C(c2ccco2)CC1c1ccco1 (configuration not stated) | inactive
90 | Cc1ccc(-n2nnnc2CNC(=O)c2ccccc2C)cc1C | inactive
91 | COc1ccc(S(=O)(=O)NC(CC(=O)NCc2ccccc2OC)c2ccco2)cc1 (configuration not stated) | inactive
92 | CCOCCCNC(=O)c1c(NC(=O)Cc2coc3ccc(C)cc23)sc2c1CCC2 | inactive
93 | Cc1ccc(NC(=O)CSc2nc3c([nH]c4ccccc43)c(=O)n2-c2ccccc2)c(C)c1 | inactive
94 | C=CCc1c(C)nc2cc(-c3ccccc3)[nH]n2c1=O | inactive
95 | O=C(CCN1CCCCC1)N=Nc1c(O)[nH]c2ccccc12 | 11.2 µM (active)
96 | O=C(CC1OC(=O)c2ccccc21)NC1CCCCC1 (configuration not stated) | inactive
97 | O=S(=O)(c1ccccc1)c1nc(-c2ccccc2)oc1NCCCN1CCOCC1 | inactive
98 | CCC1(CC)Cc2ccccc2-c2nc(CCl)[nH]c(=O)c21 | 3.16 µM (active)
99 | O=S(=O)(O)Oc1c[nH]c2ccccc12 | 20 µM (active)
100 | Cc1ccc(-c2cc(C(F)(F)F)c(C#N)c(SCC(=O)Nc3ccccc3)n2)cc1 | inactive
101 | Cn1c(SCC(=O)Nc2nccs2)nnc1-c1cccnc1 | inactive
102 | O=c1[nH]c(CSc2ncc(-c3ccc(F)cc3)n2Cc2ccco2)nc2ccccc12 | inactive
